We go through 40 molecules from PubChem BioAssay AID602144 (Vanderbilt Specialized Chemistry Center, 2011).

Active and inactive are the calls of the source. Cut-off read from the data, not from the text of the source: active = remaining activity below about 50%; inactive = the rest.

The target of the test is Phospholipase D1 (Homo sapiens) (UniProt Q13393). In words: PLD1 inhibitors in cells, Calu-1 cells, single concentration (AID 602144).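 Note: tested at 200 nM.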 The note with it: cellular PLD1 activity, active compounds read low.
Phospholipase D1 (Homo sapiens), sequence (Q13393 whole entry, looked up): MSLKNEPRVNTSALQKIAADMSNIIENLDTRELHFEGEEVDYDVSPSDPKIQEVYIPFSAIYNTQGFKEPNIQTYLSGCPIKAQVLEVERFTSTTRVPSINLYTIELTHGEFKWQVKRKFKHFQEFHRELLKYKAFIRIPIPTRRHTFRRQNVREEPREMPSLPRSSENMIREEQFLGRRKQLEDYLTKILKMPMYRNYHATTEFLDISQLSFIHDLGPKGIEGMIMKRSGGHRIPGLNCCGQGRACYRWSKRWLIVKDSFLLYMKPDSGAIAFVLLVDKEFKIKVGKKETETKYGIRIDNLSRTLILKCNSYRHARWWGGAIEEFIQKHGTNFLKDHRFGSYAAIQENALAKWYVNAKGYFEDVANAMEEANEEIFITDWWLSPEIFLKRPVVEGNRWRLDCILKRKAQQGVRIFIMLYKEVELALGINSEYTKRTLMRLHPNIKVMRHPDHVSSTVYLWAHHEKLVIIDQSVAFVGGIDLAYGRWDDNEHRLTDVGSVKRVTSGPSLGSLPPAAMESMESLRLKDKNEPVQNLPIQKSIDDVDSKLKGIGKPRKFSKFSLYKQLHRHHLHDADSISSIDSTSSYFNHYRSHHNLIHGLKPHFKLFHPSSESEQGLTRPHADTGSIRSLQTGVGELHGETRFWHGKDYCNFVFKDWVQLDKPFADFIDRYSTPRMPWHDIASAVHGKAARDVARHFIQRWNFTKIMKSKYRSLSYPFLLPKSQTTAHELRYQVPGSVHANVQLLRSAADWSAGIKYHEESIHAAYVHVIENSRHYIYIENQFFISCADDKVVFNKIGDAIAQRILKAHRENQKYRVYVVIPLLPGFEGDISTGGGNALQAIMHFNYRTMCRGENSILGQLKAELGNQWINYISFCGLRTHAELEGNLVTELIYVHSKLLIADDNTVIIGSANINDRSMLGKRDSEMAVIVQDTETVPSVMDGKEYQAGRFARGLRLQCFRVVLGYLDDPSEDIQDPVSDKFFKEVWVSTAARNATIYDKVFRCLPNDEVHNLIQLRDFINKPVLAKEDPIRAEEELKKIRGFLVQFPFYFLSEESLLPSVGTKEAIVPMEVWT
Phospholipase D1 (Homo sapiens), sequence (Q13393 whole entry, looked up): as above
As usually defined, the remaining activity is the signal under treatment as a percentage of the control signal. For `Cc1ccc(NC(=S)NCCN2CCC(n3c(=O)[nH]c4ccccc43)CC2)cc1`, the remaining activity was 152% (inactive).

As for `C[C@@H](CN1CCC(n2c(=O)[nH]c3ccccc32)CC1)NC(=O)c1cc2ccccc2s1`, the remaining activity was 28% (active). In the case of `C[C@@H](CN1CCC(n2c(=O)[nH]c3ccccc32)CC1)NC(=O)COc1ccccc1` it was 28.1% (active).

For the molecule `O=C(CCc1ccc(F)cc1)NCCN1CCC(n2c(=O)[nH]c3ccccc32)CC1`, the remaining activity is 75.2% (inactive). Turning to `O=C(NCCN1CCC2(CC1)CNc1ccccc12)c1ccc2ccccc2c1`, the remaining activity was 43.9% (active). The figure for `O=C(NCCN1CCN(c2ccccn2)CC1)c1ccc(Cl)cc1` is 153% (inactive).

Turning to `CC1(C)[C@@H]2CC[C@@]1(CS(=O)(=O)NCCN1CCC(n3c(=O)[nH]c4ccccc43)CC1)C(=O)C2`, the remaining activity is 103% (inactive).

For the molecule `C[C@@H](CN1CCC(n2c(=O)[nH]c3cc(-c4ccc(C(F)(F)F)cc4)ccc32)CC1)NC(=O)[C@H]1C[C@@H]1c1ccccc1`, the remaining activity was 63.9% (inactive). Regarding `O=C(NCCN1CCC(n2c(=O)[nH]c3ccccc32)CC1)Nc1cccc(C(F)(F)F)c1`, the remaining activity is 135% (inactive).

On to `O=C(CCc1ccccc1)NCCN1CCC(n2c(=O)[nH]c3ccccc32)CC1`, for which the remaining activity was 76.1% (inactive). Take `O=C(NCCN1CCC(n2nnc3ccccc32)CC1)c1cnc2ccccc2c1`: the remaining activity is 79.2% (inactive). Regarding `Cn1c(=O)n(C2CCN(CCNC(=O)c3ccc4ccccc4c3)CC2)c2ccccc21`, the remaining activity is 71.6% (inactive). As for `O=C(NCCN1CCC(n2c(=O)[nH]c3ccccc32)CC1)c1cnccn1`, the remaining activity was 76.7% (inactive). `C[C@@H](CN1CCC(n2c(=O)[nH]c3cc(I)ccc32)CC1)NC(=O)C1CC1c1ccccc1` (stereo not given in full): the remaining activity is 19.9% (active). The figure for `O=C(Cc1ccc2ccccc2c1)NCCN1CCC(n2c(=O)[nH]c3ccccc32)CC1` is 87.7% (inactive). As to `O=C(NCCN1CC=C(n2c(=O)[nH]c3ccccc32)CC1)[C@H]1C[C@@H]1c1ccccc1`, the remaining activity was 85.3% (inactive). In the case of `O=C(NCCN1CCC(n2c(=O)[nH]c3ccccc32)CC1)c1ccccc1-c1ccccc1`, the remaining activity was 92.1% (inactive).

With `O=C(NCCN1CCC(C(=O)NCc2ccc(Cl)cc2)CC1)c1ccc2ccccc2c1`, the remaining activity was 99.2% (inactive). As to `Cc1ccc(C(=O)N[C@@H](C)CN2CCC(n3c(=O)[nH]c4ccc(F)cc43)CC2)cc1`, the remaining activity is 27.4% (active). For the molecule `O=C(NCCN1CCN(c2ccncc2)CC1)c1ccc(F)cc1O`, the remaining activity was 152% (inactive). Turning to `O=c1[nH]c2ccccc2n1C1CCN(CCNS(=O)(=O)c2cc(Cl)ccc2Cl)CC1`, the remaining activity is 104% (inactive). The figure for `O=C(NCCN1CCC(n2c(=O)[nH]c3ccccc32)CC1)N1c2ccccc2Sc2ccccc21` is 89.7% (inactive); for `O=C(NCCN1CCC(C(=O)Nc2ccccc2)CC1)c1ccc2ccccc2c1` it is 102% (inactive). `O=C(c1ccc(Cl)cc1)N1CCC2(CC1)C(=O)NCN2c1ccccc1`: the remaining activity was 102% (inactive). Turning to `O=c1[nH]c2ccccc2n1C1CCN(CCNS(=O)(=O)c2ccc(OC(F)(F)F)cc2)CC1`, the remaining activity is 117% (inactive). For `O=C(NCCN1CCC(n2c(=O)[nH]c3ccccc32)CC1)C1CCCCCC1`, the remaining activity was 98.9% (inactive). For the molecule `O=C(NCCN1CCC(n2c(=O)[nH]c3ccccc32)CC1)C1CCCCCCCCCC1`, the remaining activity was 85.9% (inactive). Turning to `CCNC(=S)NCCN1CCC(n2c(=O)[nH]c3ccccc32)CC1`, the remaining activity is 144% (inactive). In the case of `O=C(NCCN1CCC(n2c(=O)[nH]c3cc(I)ccc32)CC1)C1CC1c1ccccc1` (stereo not given) it was 16.1% (active). For the molecule `COc1ccc2c(c1)c(CC(=O)NCCN1CCC(n3c(=O)[nH]c4ccccc43)CC1)c(C)n2C(=O)c1ccc(Cl)cc1`, the remaining activity was 98.1% (inactive). Consider `O=C(NCCN1CCN(c2ccncc2)CC1)c1ccc(Cl)cc1`, for which the remaining activity is 121% (inactive). On to `CC(C)[C@@H](CN1CCC(n2c(=O)[nH]c3ccccc32)CC1)NC(=O)[C@@H]1C[C@H]1c1ccccc1`, for which the remaining activity is 82.9% (inactive). Turning to `O=C(NCCN1CCC(n2c(=O)[nH]c3ccccc32)CC1)C1(c2ccccc2)CCC1`, the remaining activity was 127% (inactive). Take `COc1ccc(S(=O)(=O)NCCN2CCC(n3c(=O)[nH]c4ccccc43)CC2)cc1`: the remaining activity is 140% (inactive). In the case of `O=C(NCCN1CCC2(CC1)CNc1ccccc12)c1cnc2ccccc2c1`, the remaining activity was 126% (inactive).

With `O=C(C1C[C@@H]1c1ccccc1)N1CCC(n2c(=O)[nH]c3cc(Cl)ccc32)CC1` (stereo not given in full), the remaining activity was 89.8% (inactive). `C[C@@H](CN1CCC(n2c(=O)[nH]c3ccccc32)CC1)NC(=O)c1ccc2ncccc2c1`: the remaining activity is 29.2% (active).

`C[C@@H](CN1CCC2(CC1)CN(S(C)(=O)=O)c1ccccc12)NC(=O)c1ccc2ccccc2c1`: the remaining activity is 119% (inactive). The figure for `O=C(NCCN1CC=C(n2c(=O)[nH]c3ccccc32)CC1)C1CC1c1ccccc1` (stereo not given) is 0% (active); for `C=CCCCCCCCCC(=O)NCCN1CCC(n2c(=O)[nH]c3ccccc32)CC1` it is 81.3% (inactive).
